Only a selection was taken, and hits are over-represented in it overall.
GluA2 TARP mod = modulates AMPAR-stargazin complexes; O88602+P19491; HEK293 GluA2+stargazin, membrane potential dye (FDSS), glutamate EC50; hits were called plate by plate, in both directions; calls only at 30 µM; actives 3.5% (n = 40,000); AID 1259245;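 active = any of four per-well response measures lying three or more SD from its plate-wide compound average, in either direction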
Target sequence (O88602 whole entry, looked up): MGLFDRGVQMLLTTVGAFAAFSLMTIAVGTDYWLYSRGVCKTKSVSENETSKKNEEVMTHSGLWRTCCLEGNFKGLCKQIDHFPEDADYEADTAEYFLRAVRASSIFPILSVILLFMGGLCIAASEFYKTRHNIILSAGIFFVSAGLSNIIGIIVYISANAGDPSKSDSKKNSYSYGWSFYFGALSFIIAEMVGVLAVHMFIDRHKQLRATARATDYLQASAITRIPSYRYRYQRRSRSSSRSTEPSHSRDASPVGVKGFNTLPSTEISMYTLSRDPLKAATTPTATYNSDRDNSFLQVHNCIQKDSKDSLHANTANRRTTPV
Target sequence (P19491 whole entry, looked up): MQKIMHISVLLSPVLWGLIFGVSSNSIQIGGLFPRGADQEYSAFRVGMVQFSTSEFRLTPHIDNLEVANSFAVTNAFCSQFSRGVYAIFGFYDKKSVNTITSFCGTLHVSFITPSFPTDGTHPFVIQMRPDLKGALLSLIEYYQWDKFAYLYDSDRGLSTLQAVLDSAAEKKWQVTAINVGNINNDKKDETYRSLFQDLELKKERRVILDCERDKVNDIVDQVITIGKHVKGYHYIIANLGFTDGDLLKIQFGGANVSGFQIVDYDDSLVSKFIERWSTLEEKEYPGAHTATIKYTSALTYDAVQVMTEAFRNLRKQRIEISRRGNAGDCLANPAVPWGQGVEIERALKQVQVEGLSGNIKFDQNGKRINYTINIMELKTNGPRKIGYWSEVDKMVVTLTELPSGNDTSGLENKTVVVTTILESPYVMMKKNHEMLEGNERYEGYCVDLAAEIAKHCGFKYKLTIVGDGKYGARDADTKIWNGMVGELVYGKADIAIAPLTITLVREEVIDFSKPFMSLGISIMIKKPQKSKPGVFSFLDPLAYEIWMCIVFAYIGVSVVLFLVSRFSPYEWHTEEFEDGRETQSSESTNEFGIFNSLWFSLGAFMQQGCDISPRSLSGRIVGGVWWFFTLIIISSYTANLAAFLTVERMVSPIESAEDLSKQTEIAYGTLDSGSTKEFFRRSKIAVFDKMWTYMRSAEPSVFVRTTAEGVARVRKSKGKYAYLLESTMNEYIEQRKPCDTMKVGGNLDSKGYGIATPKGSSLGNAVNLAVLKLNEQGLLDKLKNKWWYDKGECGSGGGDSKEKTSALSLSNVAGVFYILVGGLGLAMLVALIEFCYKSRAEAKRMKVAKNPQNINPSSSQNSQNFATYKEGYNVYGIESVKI
GIRK2 activator = GIRK2 channel activators by thallium flux | HEK293 GIRK2/NPY4 cells, thallium flux fluorescence | 34,000 tested, under 10 active | activation (% efficacy), % for hits at 75 µM | AID 1259324 | P48051;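 active = primary screen hit, no activity in plain HEK293 cells, and in GIRK2-only cells above 5% efficacy rising with concentration; inactive = the rest, including fluorescent compounds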;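 also: efficacy is normalized control-subtracted fluorescence 15 s after thallium addition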
An asterisk follows results filed as active; i = inactive; · = no result shown; + = active, no number.

SMILES	GluA2 TARP mod	GIRK2 activator
COc1ccc(-c2ccc(=O)n(Cc3ccc(C(F)(F)F)cc3)n2)cc1OC	i	i
O=C(NCC(c1ccsc1)N1CCCCCC1)c1c(F)cccc1Cl (stereo not drawn)	+	i
O=C(CSc1nc(-c2ccccc2)nc2c1CCCC2)N1CCOCC1	+	·
Cc1cc(C)nc(Nc2nc(N)c3ccccc3n2)n1	+	·
COc1ccc(Cl)cc1C(=O)N(CC1CCCO1)c1nc2c(F)cccc2s1 (stereo not drawn)	i	i
Cc1nc(NC(=O)c2ccc(S(=O)(=O)N(C)Cc3ccccc3)cc2)sc1C	i	i
O=C(Nc1ccccc1)c1cccc2nc3ccccc3nc12	+	·
O=C(Cn1cc(-c2nc(-c3cnccn3)no2)ccc1=O)NCc1ccc(F)cc1Cl	i	i
COc1cccc(C(CNC(=O)C(=O)NCc2cccs2)N2CCOCC2)c1 (stereo not drawn)	i	i
COc1ccc(NC(=O)Cc2ccc(SC)cc2)cc1	i	·
O=C(CS(=O)(=O)Cc1ccccc1)NCc1ccccc1	i	i
O=C(CCn1c(=O)sc2ccccc21)NCCCN1CCOCC1	i	i
O=S(=O)(c1ccc(F)cc1)N1CCN(c2ccc3nnc(-c4ccco4)n3n2)CC1	+	i
O=C(NCC1CCN(C(=O)COc2ccccc2)CC1)Nc1ccccc1F	i	i
CCN(C(=O)Cn1cnc2c(-c3ccccc3)csc2c1=O)c1ccccc1	+	i
CCc1ccccc1NC(=O)N1CCN(c2ccc3nnc(-c4ccco4)n3n2)CC1	+	i
Cc1cccc2sc(N(CCN3CCOCC3)C(=O)c3ccc([N+](=O)[O-])o3)nc12	+	i
Cc1cnc2c(c1SCCN1CCCCC1)c(=O)n(C)c(=O)n2C	+	i
COC(=O)Cc1c(C)c2ccc(OCC(=O)c3ccc(-c4ccccc4)cc3)cc2oc1=O	i	·
COc1ccc(CCC(=O)Nc2cc(-n3c(C)nc4ccccc4c3=O)ccc2F)cc1	i	i
COc1cc([N+](=O)[O-])ccc1NC(=O)c1ccc(=O)n(Cc2ccc(Cl)cc2)c1	i	i
CC(O)(CNC(=O)c1cc(Cl)ccc1Cl)c1ccc2c(c1)OCO2 (stereo not drawn)	i	i
Cc1cccc(-n2nnc(C(=O)NC3CCCCC3)c2N)c1	+	i
COc1ccc(CCS(=O)(=O)Nc2ccc3c(c2)N(C(=O)c2ccco2)CC3)cc1	i	i
COc1cc(OC)cc(C(=O)Nc2nnc(-c3ccc(OC)cc3OC)o2)c1	i	·
SMILES	GluA2 TARP mod	GIRK2 activator
CCOC(CNC(=O)C(=O)Nc1ccc(N2CCCS2(=O)=O)cc1)OCC	i	·
CC(C)OC(=O)C1(C(=O)OC(C)C)CC(CO)(CO)C1	i	·
Cc1cc(C)c2nc(NC(=O)c3cc(C)no3)sc2c1	i	i
Cc1ccc(C)c(Cn2c(=O)c3c(nc4n(CCCN(C)C)c(C)c(C)n34)n(C)c2=O)c1	i	i
Cc1cc(C)c2c(n1)nn1c(N3CCN(Cc4ccccc4)CC3)cc(C)nc21	+	i
Cc1ccc(Nc2cc(C)nc(N3CCN(C(=O)c4ccc5c(c4)OCO5)CC3)n2)cc1	i	·
COc1ccc(C(=O)Nc2cc(C)nn2-c2nc(-c3cccs3)cs2)cc1	i	i
Cc1n[nH]c(C)c1S(=O)(=O)N1CCN(Cc2nc(-c3ccc(F)cc3)cs2)CC1	i	i
Cc1cc(C)n(CCNC(=O)CC2CCCC2)n1	i	i
O=C(NCc1cccc2ccccc12)Nc1ccc(Cl)c(N2CCCS2(=O)=O)c1	+	i
CCn1ccnc1N1CCN(C(=O)c2ccc(C(F)(F)F)cc2)CC1	i	i
CCOC(=O)c1ccc2c(c1)sc(=NC(=O)c1ccn(CC)n1)n2CCSC	·	i
Cc1ccc(C)c(CN2C(=O)N(c3cc(C)ccc3C)C3CS(=O)(=O)CC32)c1 (stereo not drawn)	+	·
CCC(=O)Nc1ccc(S(=O)(=O)NCC2CCN(Cc3ccccc3)CC2)c(C)c1	i	i
O=S(=O)(N1CCOCC1)n1nnc2ccccc21	i	i
CCN(CC)C(=O)Oc1ccc2c(=O)c(-c3ccccc3)c(C)oc2c1	i	·
COCCN=Cc1c(NCCOC)nc2ccccn2c1=O	+	i
CC1CS(=O)(=O)N(c2cccc(C(=O)N3CCCc4ccccc43)c2)C1=O (stereo not drawn)	i	i
CC(C)c1nnc(C2CCN(C(=O)C3CC(=O)N(c4ccccc4)C3)CC2)o1 (stereo not drawn)	i	i
COC(=O)c1c(NC(=O)c2ccn(C)n2)sc2c1CCN(Cc1ccccc1)C2	+	i
O=C(Nc1cc(-c2ccccc2)nn1CCO)c1ccco1	i	i
COC(=O)c1sccc1S(=O)(=O)N(CC(=O)Nc1ccccc1OC)c1ccccc1	i	i
CCCNC(=O)CCCCn1c(=O)c2ccccc2n(CC(=O)NCc2ccc(F)cc2)c1=O	+	i
CSc1ccccc1NC(=O)C(=O)NCCc1ccc(Cl)cc1	+	i
COC(=O)Cn1c(=O)c2c(nc3n(-c4cccc(C)c4C)c(C)c(C)n23)n(C)c1=O	i	·
SMILES	GluA2 TARP mod	GIRK2 activator
CCn1c(SCC(=O)NC)nnc1-c1cn(C)nc1OC	i	i
Cc1ccc(-n2ccnc2N2CCN(C(=O)c3ccc(C)c(C)c3)CC2)cc1	+	i
CN(C1CC1)S(=O)(=O)c1ccc(C(=O)Nc2nc(-c3ccc(C#N)cc3)cs2)cc1	i	i
Cc1ccccc1NC(=O)CN1CCN(c2nccn2-c2cccc(Cl)c2)CC1	i	i
C=CCN1CC(c2nc3ccccc3n2Cc2ccccc2Cl)CC1=O (stereo not drawn)	i	·
O=C(CCCS(=O)(=O)c1ccccc1)Nc1nc2ccccc2s1	i	i
Cn1cccc1C(CNC(=O)C(=O)NCc1ccc(F)cc1)N1CCOCC1 (stereo not drawn)	i	i
O=C(CC1=NS(=O)(=O)c2ccccc2N1)Nc1ccc(NC(=O)c2ccco2)cc1	i	i
CCCCSc1ccnc2c1c(=O)n(C)c(=O)n2C	+	·
COCCn1nc(-c2ccc(Cl)cc2)ccc1=O	i	i
Cc1ccc([N+](=O)[O-])cc1S(=O)(=O)NC1CC(C)(C)NC(C)(C)C1	+	·
O=C(Nc1ccc(OC(F)(F)F)cc1)c1csc(NS(=O)(=O)c2ccccc2)n1	i	i
CCOC(=O)c1ccc(-n2c(C)cn3c4c(=O)n(CC)c(=O)n(C)c4nc23)cc1	i	·
CCOc1cccc2cc(C(=O)NCc3ccncc3)c(=O)oc12	+	i
COc1ccc(NC(=O)c2cccc(S(=O)(=O)C(C)C)c2)c([N+](=O)[O-])c1	i	i
CC(C)OC(=O)C1(C(=O)OC(C)C)CC2(COC(c3ccccc3)OC2)C1	+	i
CS(=O)(=O)N1CCCC(C(=O)N(Cc2ccccc2)Cc2ccccc2)C1 (stereo not drawn)	i	i
COc1cc(S(=O)(=O)N2CCN=C2c2ccccc2)ccc1F	i	·

Screening data from PubChem BioAssay.
